Assay results published in PubChem BioAssay (NCATS).
Records with an inconclusive call do not appear. A number with no mark means an inactive call. The source made the active and inactive calls. Calls follow the shape of the dose curve; as a rule, active = well fitted curve in the direction sought with a large enough effect; inconclusive = small, poorly fitted or top-dose-only effect, or another doubt; inactive = no such curve, though single readings can be large; an effect the other way counts as inactive or inconclusive.

Columns and labels:
[1] = qHTS of pediatric cancer cell lines to identify multiple opportunities for drug repurposing: Primary screen for DAOY cells (AID 1347090); also: nearly all actives have a fitted effect of over 55% in size
Outline: (§1)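 Eight- or eleven-point concentration series, 48 h treatment at 37 degrees C in growth media; readout CellTiter-Glo luminescence. Potency and efficacy were taken from the concentration-response curves.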

[2] = qHTS of pediatric cancer cell lines to identify multiple opportunities for drug repurposing: Primary screen for SJ-GBM2 cells (AID 1347091)
Outline: as §1

[3] = qHTS of pediatric cancer cell lines to identify multiple opportunities for drug repurposing: Primary screen for A673 cells (AID 1347092); also: nearly all actives have a fitted effect of over 45% in size
Outline: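 A673 cells (500-1,000 cells/well) were treated 48 hours at 37 degrees C with compounds at 11-point (0.78 nM to 46 µM) or 8-point (0.59 nM to 46 µM) dilutions. Viability read by CellTiter-Glo luminescence; concentration-response curves fitted.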

[4] = qHTS of pediatric cancer cell lines to identify multiple opportunities for drug repurposing: Primary screen for SK-N-MC cells (AID 1347093)
Outline: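 Metabolically active cells were quantified by ATP-dependent luminescence (CellTiter-Glo, 15 min at room temperature) following 48 h treatment. Cells had been plated at 500-1,000 per well and settled for 5 h beforehand.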

[5] = qHTS of pediatric cancer cell lines to identify multiple opportunities for drug repurposing: Primary screen for NB-EBc1 cells (AID 1347095)
Outline: (§2)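 Luminescence from CellTiter-Glo served as readout of metabolically active cells after 48 h compound exposure. Titrations: MIPE 11-point, from 0.78 nM; NPC 8-point, from 0.59 nM (final). Concentration-response curves came straight from the primary screen.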

[6] = qHTS of pediatric cancer cell lines to identify multiple opportunities for drug repurposing: Primary screen for U-2 OS cells (AID 1347096); also: nearly all actives have a fitted effect of over 50% in size
Outline: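 Cells (500-1,000/well) in growth media were settled 5 h at 37 degrees C, then given compounds for 48 h. Viability was read as CellTiter-Glo luminescence. Primary runs used MIPE at 11 points (0.78 nM-46 µM) and NPC at 8 points (0.59 nM-46 µM); follow-ups used 11 points.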

[7] = qHTS of pediatric cancer cell lines to identify multiple opportunities for drug repurposing: Primary screen for Saos-2 cells (AID 1347097); also: nearly all actives have a fitted effect of over 40% in size
Outline: as §2

[8] = qHTS of pediatric cancer cell lines to identify multiple opportunities for drug repurposing: Primary screen for SK-N-SH cells (AID 1347098); also: nearly all actives have a fitted effect of over 65% in size
Outline: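 Cells (500-1,000/well) rested 5 h, then received compounds for 48 h; metabolically active cells were measured by CellTiter-Glo luminescence. Final concentrations spanned up to 46 µM (MIPE, 11-point) or 0.59 nM-46 µM (NPC, 8-point) in primary screens, 11-point in follow-ups.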

[9] = qHTS of pediatric cancer cell lines to identify multiple opportunities for drug repurposing: Primary screen for NB1643 cells (AID 1347099); also: nearly all actives have a fitted effect of over 50% in size
Outline: as §2

[10] = qHTS of pediatric cancer cell lines to identify multiple opportunities for drug repurposing: Primary screen for BT-37 cells (AID 1347094)
Outline: as §2
Potency is read from the fitted curve at half-maximal effect.

CCC=CC[C@H]1C(=O)CC[C@@H]1CC(=O)OC
Potency [1]: inactive | Potency [2]: inactive | Potency [3]: inactive | Potency [4]: inactive | Potency [5]: inactive | Potency [6]: inactive | Potency [7]: inactive | Potency [8]: 19.2 µM (active) | Potency [9]: inactive

N#CC(c1ccc(Cl)cc1)c1c(Cl)cc(-n2ncc(=O)[nH]c2=O)cc1Cl (stereo not drawn)
Potency [1]: 9.35 µM (active) | Potency [2]: 23.5 µM (active) | Potency [3]: 11.8 µM (active) | Potency [4]: 9.35 µM (active) | Potency [5]: 8.33 µM (active) | Potency [7]: 9.35 µM (active) | Potency [9]: 18.7 µM (active)

CCC(C)SSc1ncc[nH]1 (stereo not drawn)
Potency [1]: 18.7 µM (active) | Potency [2]: 20.9 µM (active) | Potency [3]: 18.7 µM (active) | Potency [4]: 3.72 µM (active) | Potency [5]: 5.9 µM (active) | Potency [6]: inactive | Potency [7]: 18.7 µM (active)

CC[C@]1(O)C[C@H]2CN(CCC3=c4ccccc4=N[C]3[C@@](C(=O)OC)(c3cc4c(cc3OC)N(C)[C@H]3[C@@](O)(C(N)=O)[C@H](O)[C@]5(CC)C=CCN6CC[C@]43[C@@H]65)C2)C1
Potency [1]: 0.469 µM (active) | Potency [2]: 0.001 µM (active) | Potency [3]: 0.0148 µM (active) | Potency [4]: 0.0235 µM (active) | Potency [5]: 0.0296 µM (active) | Potency [7]: 0.148 µM (active)

CN(C)CC[C@H](CSc1ccccc1)Nc1ccc(S(=O)(=O)NC(=O)c2ccc(N3CCN(Cc4ccccc4-c4ccc(Cl)cc4)CC3)cc2)cc1[N+](=O)[O-]
Potency [1]: 18.7 µM (active) | Potency [2]: 0.0833 µM (active) | Potency [3]: 3.72 µM (active) | Potency [4]: 0.0148 µM (active) | Potency [5]: 0.0418 µM (active) | Potency [6]: 14.8 µM (active) | Potency [7]: 9.35 µM (active) | Potency [8]: 7.64 µM (active) | Potency [9]: 0.0187 µM (active)

CC(C)CN(C[C@@H](O)[C@H](Cc1ccccc1)NC(=O)O[C@H]1CO[C@H]2OCC[C@H]21)S(=O)(=O)c1ccc(N)cc1
Potency [1]: 14.8 µM (active) | Potency [2]: inactive | Potency [3]: 5.9 µM (active) | Potency [4]: 2.35 µM (active) | Potency [10]: 6.11 µM (active) | Potency [7]: 20.9 µM (active) | Potency [8]: inactive | Potency [9]: 18.7 µM (active)

COc1ccc(-c2oc3c(CC=C(C)C)c(O)cc(O)c3c(=O)c2O)cc1
Potency [1]: 23.5 µM (active) | Potency [2]: 18.7 µM (active) | Potency [3]: 18.7 µM (active) | Potency [4]: 9.35 µM (active) | Potency [5]: 18.7 µM (active) | Potency [7]: 23.5 µM (active)

Cc1ccc(S(=O)(=O)OCC(=O)Nc2ccc(C(=O)O)c(O)c2)cc1
Potency [1]: inactive | Potency [2]: inactive | Potency [3]: 14.8 µM (active) | Potency [4]: 9.35 µM (active) | Potency [5]: inactive | Potency [6]: inactive | Potency [7]: inactive | Potency [9]: 18.7 µM (active)

CNC1CCC(N(Cc2cccc(-c3ccncc3)c2)C(=O)c2sc3ccccc3c2Cl)CC1 (stereo not drawn)
Potency [1]: inactive | Potency [2]: 23.5 µM (active) | Potency [3]: 14.8 µM (active) | Potency [4]: 23.5 µM (active) | Potency [5]: 26.4 µM (active) | Potency [6]: inactive | Potency [7]: 26.4 µM (active) | Potency [8]: 24.1 µM (active)
